Source: PubChem BioAssay AID1159580 (chemical genetic matrix, 2015)
About 2,000 (36%) of roughly 5,500 compounds were called active. Not shown: some 18% with an inconclusive outcome. No stated cut-off is given here; in the data, active means normalized growth mostly below about 0.91 (no sharp cut-off); inconclusive means no clear call, values can overlap the other calls; inactive means mostly above about 0.92. Some of the results follow.

Assay: chemical genetic growth profiling, strain panel (AID 1159580);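 further: tested at 20 µM; growth read once vehicle control cultures reached saturation at 30 °C; 1 = growth at the plate median or of vehicle wells; lower values mean less growth of the strain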
Conditions: growth OD

Measured: normalized growth

CCOc1ccc2c(c1)C(C)=CC(C)(C)N2
inactive: S. cerevisiae deletion strains, locus YJR043C, strain POL32, hits give low values 0.979 | S. cerevisiae deletion strains, locus YJR075W, strain HOC1, hits give low values 0.975 | S. cerevisiae deletion strains, locus YKL009W, strain mrt4, hits give low values 0.988 | S. cerevisiae deletion strains, locus YKL068W, hits give low values 0.989 | S. cerevisiae deletion strains, locus YKL085W, strain MDH1 (second series), hits give low values 0.987 | S. cerevisiae deletion strains, locus YKL085W, strain MDH1, hits give low values 0.987 | S. cerevisiae deletion strains, locus YKL160W, strain elf1, hits give low values 0.996 | S. cerevisiae deletion strains, locus YKL190W, strain CNB1, hits give low values 0.997 | S. cerevisiae deletion strains, locus YKR001C, strain vps1, hits give low values 0.976 | S. cerevisiae deletion strains, locus YKR026C, strain gcn3, hits give low values 0.979 | S. cerevisiae deletion strains, locus YKR091W, strain srl3, hits give low values 0.98 | S. cerevisiae deletion strains, locus YLL001W, strain dnm1, hits give low values 1 | S. cerevisiae deletion strains, locus YLL026W, hits give low values 0.986 | S. cerevisiae deletion strains, locus YLL041C, strain sdh2, hits give low values 0.989 | S. cerevisiae deletion strains, locus YLR027C, strain aat2, hits give low values 1.01 | S. cerevisiae deletion strains, locus YLR039C, strain RIC1, hits give low values 0.997 | S. cerevisiae deletion strains, locus YLR058C, strain SHM2, hits give low values 0.984 | S. cerevisiae deletion strains, locus YLR102C, strain apc9, hits give low values 0.992 | S. cerevisiae deletion strains, locus YLR221C, strain rsa3, hits give low values 1 | S. cerevisiae deletion strains, locus YLR258W, strain gsy2, hits give low values 0.997 | S. cerevisiae deletion strains, locus YLR262C, strain YPT6 (second series), hits give low values 0.981 | S. cerevisiae deletion strains, locus YLR262C, strain YPT6, hits give low values 0.969 | S. cerevisiae deletion strains, locus YLR268W, strain sec22, hits give low values 0.924 | S. cerevisiae deletion strains, locus YLR320W, strain mms22, hits give low values 0.982 | S. cerevisiae deletion strains, locus YLR330W, strain CHS5, hits give low values 1 | S. cerevisiae deletion strains, locus YLR342W, strain FKS1 (second series), hits give low values 0.999 | S. cerevisiae deletion strains, locus YLR342W, strain FKS1, hits give low values 0.987 | S. cerevisiae deletion strains, locus YLR357W, strain rsc2, hits give low values 0.963 | S. cerevisiae deletion strains, locus YLR370C, strain arc18, hits give low values 0.998 | S. cerevisiae deletion strains, locus YLR371W, strain rom2, hits give low values 0.976 | S. cerevisiae deletion strains, locus YLR384C, strain iki3, hits give low values 0.989 | S. cerevisiae deletion strains, locus YLR418C, strain cdc73, hits give low values 0.983 | S. cerevisiae deletion strains, locus YML016C, strain PPZ1, hits give low values 0.984 | S. cerevisiae deletion strains, locus YML032C, strain rad52, hits give low values 0.977 | S. cerevisiae deletion strains, locus YML120C, strain ndi1, hits give low values 1 | S. cerevisiae deletion strains, locus YML124C, strain tub3, hits give low values 0.989 | S. cerevisiae deletion strains, locus YMR058W, strain fet3, hits give low values 0.988 | S. cerevisiae deletion strains, locus YMR078C, strain ctf18, hits give low values 0.972 | S. cerevisiae deletion strains, locus YMR125W, strain sto1, hits give low values 0.981 | S. cerevisiae deletion strains, locus YMR129W, hits give low values 0.991 | S. cerevisiae deletion strains, locus YMR205C, strain PFK2, hits give low values 0.987 | S. cerevisiae deletion strains, locus YMR223W, strain ubp8, hits give low values 0.998 | S. cerevisiae deletion strains, locus YMR231W, strain pep5, hits give low values 0.963 | S. cerevisiae deletion strains, locus YMR263W, strain SAP30, hits give low values 0.981 | S. cerevisiae deletion strains, locus YMR307W, strain GAS1, hits give low values 0.971 | S. cerevisiae deletion strains, locus YNL067W, strain RPL9B, hits give low values 0.977 | S. cerevisiae deletion strains, locus YNL071W, strain lat1, hits give low values 0.991 | S. cerevisiae deletion strains, locus YNL128W, strain TEP1, hits give low values 0.99 | S. cerevisiae deletion strains, locus YNL153C, strain GIM3, hits give low values 0.98 | S. cerevisiae deletion strains, locus YNL209W, strain ssb2, hits give low values 0.994 | S. cerevisiae deletion strains, locus YNL233W, strain BNI4, hits give low values 0.978 | S. cerevisiae deletion strains, locus YNL248C, strain rpa49, hits give low values 0.986 | S. cerevisiae deletion strains, locus YNL250W, strain rad50, hits give low values 0.986 | S. cerevisiae deletion strains, locus YNL271C, strain bni1, hits give low values 0.968 | S. cerevisiae deletion strains, locus YNL298W, strain CLA4, hits give low values 0.974 | S. cerevisiae deletion strains, locus YNL307C, strain MCK1, hits give low values 0.985 | S. cerevisiae deletion strains, locus YNL322C, strain KRE1 (second series), hits give low values 0.984 | S. cerevisiae deletion strains, locus YNL322C, strain KRE1, hits give low values 0.993 | S. cerevisiae deletion strains, locus YNR049C, strain mso1, hits give low values 0.989 | S. cerevisiae deletion strains, locus YNR052C, strain pop2, hits give low values 1 | S. cerevisiae deletion strains, locus YOL006C, strain TOP1, hits give low values 0.841 | S. cerevisiae deletion strains, locus YOL012C, strain htz1 1.09 | S. cerevisiae deletion strains, locus YOL147C, strain pex11, hits give low values 0.98 | S. cerevisiae deletion strains, locus YOR001W, strain rrp6, hits give low values 1.01 | S. cerevisiae deletion strains, locus YOR061W, strain CKA2, hits give low values 0.981 | S. cerevisiae deletion strains, locus YOR069W, strain VPS5, hits give low values 0.984 | S. cerevisiae deletion strains, locus YOR070C, strain gyp1, hits give low values 0.995 | S. cerevisiae deletion strains, locus YOR080W, strain dia2, hits give low values 0.989 | S. cerevisiae deletion strains, locus YOR083W, strain WHI5, hits give low values 0.989 | S. cerevisiae deletion strains, locus YOR106W, strain vam3, hits give low values 1 | S. cerevisiae deletion strains, locus YOR136W, strain idh2, hits give low values 0.99 | S. cerevisiae deletion strains, locus YOR144C, strain elg1, hits give low values 0.992 | S. cerevisiae deletion strains, locus YOR184W, strain ser1, hits give low values 0.969 | S. cerevisiae deletion strains, locus YOR265W, strain rbl2, hits give low values 1.03 | S. cerevisiae deletion strains, locus YOR270C, strain vph1, hits give low values 1 | S. cerevisiae deletion strains, locus YOR290C, strain snf2, hits give low values 0.991 | S. cerevisiae deletion strains, locus YOR316C, strain cot1, hits give low values 0.983 | S. cerevisiae deletion strains, locus YPL051W, strain arl3, hits give low values 0.985 | S. cerevisiae deletion strains, locus YPL055C, strain LGE1, hits give low values 0.997 | S. cerevisiae deletion strains, locus YPL078C, strain atp4, hits give low values 1.02 | S. cerevisiae deletion strains, locus YPL106C, strain sse1, hits give low values 0.964 | S. cerevisiae deletion strains, locus YPL240C, strain hsp82, hits give low values 0.991 | S. cerevisiae deletion strains, locus YPL241C, strain CIN2, hits give low values 0.997 | S. cerevisiae deletion strains, locus YPR119W, strain clb2, hits give low values 0.984 | S. cerevisiae deletion strains, locus YPR141C, strain kar3, hits give low values 0.973 | S. cerevisiae deletion strains, locus YPR163C, strain tif3, hits give low values 0.978 | S. cerevisiae deletion strains, locus YPR167C, strain met16, hits give low values 0.987 | S. cerevisiae deletion strains, strain wtn01, hits give low values 0.967 | S. cerevisiae strains, strain wild type, hits give low values 0.996
